Assay results from PubChem BioAssay (NCATS).
Unmarked numbers belong to inactive results. Results filed as inconclusive are left out. Entries that show only a call come without a potency. Calls of active or inactive are those of the source. Unless noted, calls come from the whole dose curve; as a rule, active = well fitted curve in the direction sought with a large enough effect; inconclusive = small, poorly fitted or top-dose-only effect, or another doubt; inactive = no such curve, though single readings can be large; an effect the other way counts as inactive or inconclusive.

How the values were obtained:
[1] = Confirmation and Secondary Assay for Modulators of Hemoglobin Beta Chain Splicing at IVS2 654 locus (AID 910)
Summary of the method: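 HeLa cells stably carrying EGFP interrupted by mutant beta-globin IVS2-654 intron (CMV-driven) were treated with compound for 2 days at 37C; corrected splicing was scored as total peak GFP intensity per well (488 nm excitation, 500-520 nm emission).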

[2] = Confirmation and Secondary Assay for Modulators of Hemoglobin Beta Chain Splicing at IVS2 705 locus (AID 930);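 note: HeLa cells stably expressing the EGFP-705 splicing reporter; GFP fluorescence per well restored by corrected splicing of the IVS2-705 intron in EGFP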
Summary of the method: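 HeLa cells stably carrying EGFP interrupted by mutant beta-globin intron 2 (IVS2-705) treated 2 days at 37C with compound; 500 nM antisense PNA as control. Correct splicing read as total peak GFP intensity per well by laser-scanning cytometry.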

[3] = target: Ubiquitin carboxyl-terminal hydrolase 1 (Homo sapiens) (UniProt O94782); experiment: Inhibitors of USP1/UAF1: Pilot qHTS (AID 504865);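 note: rhodamine fluorescence freed from ubiquitin-rhodamine substrate followed over time; top concentration of the series differs between compounds; nearly all actives have a fitted effect of over 35% in size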
Summary of the method: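 Deubiquitinase activity followed as kinetic rhodamine fluorescence release from 150 nM Ub-Rho. 1 nM USP1/UAF1 with compound, after 15 min room-temperature preincubation, in HEPES pH 7.8 buffer containing TCEP, EDTA, BSA and Tween-20.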

[4] = target: Rap guanine nucleotide exchange factor 3 (Homo sapiens) (UniProt O95398); experiment: Confirmatory qHTS for antagonist of cAMP-regulated guanine nucleotide exchange factor 3 (EPAC1) (AID 1645880); settings: EPAC1 Rap1B-BODIPY-GDP exchange, fluorescence; activity, negative = inhibition: at 115 µM (top of the series); note: nearly all actives have a fitted effect of over 55% in size
Summary of the method: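 Released BODIPY-GDP fluoresces less than Rap1-bound BODIPY-GDP; the signal is followed at 480/540 nm at 5-min intervals over 30 min, after 5 min at room temperature. Reactions contain 100 nM EPAC1, 250 nM RAP1B-BODIPY-GDP and 50 uM GDP; results are normalized to ATA and DMSO.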

[5] = target: Rap guanine nucleotide exchange factor 3 (Homo sapiens) (UniProt O95398); experiment: Confirmatory qHTS for agonist of cAMP-regulated guanine nucleotide exchange factor 3 (EPAC1) (AID 1645881); note: nearly all actives have a fitted effect of over 75% in size; note: potency is the fitted concentration of half-maximal effect;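 for activation: EPAC1 catalysed release of BODIPY-GDP from Rap1B seen as fluorescence loss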
[6] = target: Rap guanine nucleotide exchange factor 4 (Homo sapiens) (UniProt Q8WZA2); experiment: Confirmatory qHTS for agonist of cAMP-regulated guanine nucleotide exchange factor 4 (EPAC2) (AID 1645884);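 note: nucleotide exchange releases bodipy-GDP from Rap1 and this lowers its fluorescence; nearly all actives have a fitted effect of over 65% in size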; note: potency is the fitted concentration of half-maximal effect
[7] = target: Rap guanine nucleotide exchange factor 4 (Homo sapiens) (UniProt Q8WZA2); experiment: Confirmatory qHTS for antagonist of cAMP-regulated guanine nucleotide exchange factor 4 (EPAC2) (AID 1645885); note: nearly all actives have a fitted effect of over 25% in size; note: potency is the fitted concentration of half-maximal effect
[8] = target: Cytochrome P450 3A4 (Homo sapiens) (UniProt P08684); experiment: qHTS Assay for Activators of Cytochrome P450 3A4 (AID 885); note: nearly all actives have a fitted effect of over 65% in size
Summary of the method: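 CYP3A4 activity: Luciferin-PPXE O-dealkylation, 25uM substrate, 200mM KPO4, RT throughout. Read-out is luciferase luminescence; higher values reflect activation.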

[9] = target: Tumor susceptibility gene 101 protein (Homo sapiens) (UniProt Q99816); experiment: qHTS Assay for Iinhibitors of HIV-1 Budding by Blocking the Interaction of PTAP/TSG101: Hit Validation (AID 651600); note: potency is the fitted concentration of half-maximal effect; nearly all actives have a fitted effect of over 70% in size
Summary of the method: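 FITC-PTAP peptide (50 nM final) binding to Tsg101 binding domain (10 uM final) was measured by polarization after 20 min at r.t. with compounds, in 10 mM HEPES pH 7.5 buffer with 0.15 M NaCl and 0.01% Tween 20.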

[10] = target: Rap guanine nucleotide exchange factor 3 (Homo sapiens) (UniProt O95398); experiment: Counterscreen qHTS for agonist of cAMP-regulated guanine nucleotide exchange factor 3 (EPAC1) (AID 1645889); note: potency is the fitted concentration of half-maximal effect; nearly all actives have a fitted effect of over 40% in size
Summary of the method: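 Measured: fluorescence of BODIPY-GDP bound to Rap1B, which falls as exchange proceeds. Conditions include 50 uM competing GDP, 5 and 30 min reads, and a later cAMP challenge for antagonist detection.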

[11] = target: Cytochrome P450 3A4 (Homo sapiens) (UniProt P08684); experiment: qHTS Assay for Inhibitors and Substrates of Cytochrome P450 3A4 (AID 884); note: potency is the fitted concentration of half-maximal effect; nearly all actives have a fitted effect of over 50% in size
Summary of the method: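 Luminescent readout of luciferin produced by CYP3A4 (20 nM) dealkylation of Luciferin-PPXE, 25 uM (its KM). NADPH-driven reaction ran 60 min at RT after 10 min compound preincubation; data scaled to 57 uM ketoconazole as 100% inhibition.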

[12] = target: Lysosomal acid glucosylceramidase (Homo sapiens) (UniProt P04062); experiment: Glucocerebrosidase-p2 (AID 348; in the data active = potency below about 10 µM; note: potency is the fitted concentration of half-maximal effect); settings: purified GBA, blue fluorogenic substrate, 40 min
Summary of the method: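 Normal human glucocerebrosidase (0.2 nM) with blue fluorogenic substrate (80 uM final) in citrate/phosphate pH 5.9 with 10mM sodium taurocholate, 0.01% tween-20; 40 min RT, NaOH/glycine stop; fluorescence Ex 365/Em 440; AC50 from a titration from 0.6 nM upwards.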

[13] = AP1 Signaling Pathway (AID 357; active = well fitted curve in either direction with a large enough effect, not every such curve was filed as active); settings: ME-180 AP-1-bla reporter, EGF-induced, beta-lactamase ratio, 5 h; at 7.69 µM (top of the series) unless noted
Summary of the method: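 ME-180 cells with beta-lactamase reporter under AP-1 response element, stimulated with EC50 EGF; compounds tested in titration series, 5 h at 37 °C. CCF4 substrate added 2.5 h at room temperature; 460/530 nm emission ratio gave %activity and AC50.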

[14] = target: Cytochrome P450 1A2 (Homo sapiens) (UniProt P05177); experiment: p450-cyp1a2 (AID 410; calls by dose curve; note: potency is the fitted concentration of half-maximal effect)
Summary of the method: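 Read-out is luminescence from luciferin produced by CYP1A2 demethylation of Luciferin-ME (100uM, at Km). Detection reagent stopped the 60 min NADPH-dependent reaction; signals were normalized to 57 uM furafylline.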

[15] = NFAT Signaling Pathway (AID 444; active = well fitted curve in either direction with a large enough effect, not every such curve was filed as active;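 note: carbachol stimulus at about its EC50 of 1 µM final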); settings: Jurkat NFAT-bla M1, carbachol, beta-lactamase ratio, 5 h; at 7.69 µM (top of the series) unless noted
Summary of the method: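 Jurkat cells carrying an NFAT-driven β-lactamase reporter and co-transfected muscarinic M1 receptor were treated with compound plus carbachol (1 uM final, an EC50 level) for 5 h at 37 °C. CCF4 loading followed for 1 h at RT; 460/530 nm ratio gave %activity.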

[16] = Stat Signaling Pathway (AID 446; active = well fitted curve in either direction with a large enough effect, not every such curve was filed as active;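 note: ME-180 cervical cancer cells given 40 pM IL-6 alongside compound; SIE-controlled beta-lactamase reporter measured as 460/530 nm FRET emission ratio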)
Summary of the method: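 Compound effects on IL-6-induced STAT reporter activity were measured in ME-180 cells. After overnight culture, cells were co-treated with 40 pM IL-6 for 5 hrs before beta-lactamase substrate loading at room temperature.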

[17] = target: Glucocorticoid receptor (Homo sapiens) (UniProt P04150); experiment: GR-GFP Redistribution (AID 450;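 active = compounds whose dose series gives a full or clear partial fitted curve of increased nuclear translocation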; note: potency is the fitted concentration of half-maximal effect); settings: U2OS GR-GFP nuclear translocation, laser cytometry, 2 h
[18] = target: Glucocorticoid receptor (Homo sapiens) (UniProt P04150); experiment: GR-EFC Redistribution (AID 451; calls by dose curve; note: potency is the fitted concentration of half-maximal effect); settings: CHO-K1 GR-EFC translocation, beta-gal luminescence, 2 h
Summary of the method: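 CHO-K1 cells stably expressing nuclear-localized β-gal enzyme acceptor and GR fused C-terminally to the enzyme donor fragment; ligand-driven nuclear translocation restores β-gal by complementation. Compounds titrated up to 46 uM final, 2 h at 37 °C; luminescence read.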

[19] = target: 3',5'-cyclic-AMP phosphodiesterase 4B (Homo sapiens) (UniProt Q07343); experiment: qHTS Assay for Inhibitors of PDE-IV (AID 607; active = well fitted activation curve with a large enough effect in the main read-out, with a control signal flat, not every such curve was filed as active)
Summary of the method: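 ACTOne HEK293 cells carry a modified cAMP-gated CNG channel and express endogenous PDE4; plated 1000 cells/well, compounds up to 22.9 uM final. Membrane-potential dye fluorescence (ex 535/em 590) was read; parental cells received 10 uM forskolin + 100 uM RO 20-1724.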

[20] = target: Cytochrome P450 2C19 (Homo sapiens) (UniProt P33261); experiment: qHTS Assay for Inhibitors and Substrates of Cytochrome P450 2C19 (AID 899); note: potency is the fitted concentration of half-maximal effect; nearly all actives have a fitted effect of over 60% in size
Summary of the method: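 Human CYP2C19 (5nM) with Luciferin-H EGE at 10uM (its KM) in 50mM KPO4 was preincubated with compound for 10 min at 37C. NADPH regeneration started a 60 min 37C reaction. Luciferin was read by luminescence, normalized to 57uM ketoconazole.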

[21] = target: Dual specificity protein kinase CLK4 (Homo sapiens) (UniProt Q9HAZ1); experiment: qHTS Assay for Inhibitors of CDC-like Kinase 4 (Kinase-Glo Assay) (AID 1770); note: nearly all actives have a fitted effect of over 65% in size
Summary of the method: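 Luminescent ATP-depletion read-out (Kinase-Glo) after 4.5 h room-temperature reaction of Clk4 (25 nM final) with RS peptide (100 uM) and ATP (1 uM), pH 7.5 Tris buffer with MgCl2 and DTT.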

[22] = target: Dual specificity protein kinase CLK4 (Homo sapiens) (UniProt Q9HAZ1); experiment: qHTS Assay for Inhibitors of CDC-like Kinase 4 (ADP-Glo Assay) (AID 1771); note: nearly all actives have a fitted effect of over 70% in size
Summary of the method: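 In this ADP-Glo format, 1 uM ATP and 100 uM RS peptide served as substrates for 25 nM Clk4 in Mg2+/EGTA/DTT/Triton buffer; reactions ran 1 hr at room temperature before luminescent ADP quantification.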

[23] = target: Dual specificity protein kinase CLK4 (Homo sapiens) (UniProt Q9HAZ1); experiment: qHTS Assay for Inhibitors of CDC-like Kinase 4 (ADP-FP Assay) (AID 1795);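 note: recombinant human CLK4 phosphorylating RS repeat peptide at 1 µM ATP; nearly all actives have a fitted effect of over 60% in size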
Summary of the method: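 Kinase activity was measured as ADP production using Transcreener orange tracer (4 nM) and ADP antibody (1 ug/mL) fluorescence polarization, with ADP calculated from a calibration curve. The 1 h reaction contained 6.25 nM Clk4, 1 uM ATP and 100 uM RS peptide at pH 7.5 with Mg2+.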

Rap guanine nucleotide exchange factor 4 (Homo sapiens), sequence (Q8WZA2 whole entry, looked up): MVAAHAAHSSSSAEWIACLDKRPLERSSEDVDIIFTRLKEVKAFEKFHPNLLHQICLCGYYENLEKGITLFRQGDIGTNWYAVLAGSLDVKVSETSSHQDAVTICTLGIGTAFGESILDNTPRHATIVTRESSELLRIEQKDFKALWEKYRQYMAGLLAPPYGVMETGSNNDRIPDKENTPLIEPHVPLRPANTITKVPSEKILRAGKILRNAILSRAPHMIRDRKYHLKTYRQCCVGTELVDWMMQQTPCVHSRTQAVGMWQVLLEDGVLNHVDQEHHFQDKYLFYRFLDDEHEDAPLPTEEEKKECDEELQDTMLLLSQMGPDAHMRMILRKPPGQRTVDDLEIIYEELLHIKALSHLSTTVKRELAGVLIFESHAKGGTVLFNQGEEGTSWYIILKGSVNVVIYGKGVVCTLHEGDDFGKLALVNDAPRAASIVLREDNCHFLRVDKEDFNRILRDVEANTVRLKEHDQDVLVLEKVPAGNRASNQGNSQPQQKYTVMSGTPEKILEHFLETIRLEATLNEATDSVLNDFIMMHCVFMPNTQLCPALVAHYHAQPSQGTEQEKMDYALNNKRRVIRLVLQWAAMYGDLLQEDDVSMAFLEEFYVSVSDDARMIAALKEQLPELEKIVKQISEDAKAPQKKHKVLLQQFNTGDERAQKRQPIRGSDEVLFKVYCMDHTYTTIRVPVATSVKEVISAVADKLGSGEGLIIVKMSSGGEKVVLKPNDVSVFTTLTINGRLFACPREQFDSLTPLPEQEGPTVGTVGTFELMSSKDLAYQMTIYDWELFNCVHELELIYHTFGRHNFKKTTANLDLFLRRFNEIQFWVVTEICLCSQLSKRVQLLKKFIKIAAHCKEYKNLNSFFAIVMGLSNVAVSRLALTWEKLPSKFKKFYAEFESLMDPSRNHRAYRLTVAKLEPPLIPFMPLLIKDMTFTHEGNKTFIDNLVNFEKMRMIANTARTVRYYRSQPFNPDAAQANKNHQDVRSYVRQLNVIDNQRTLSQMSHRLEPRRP
Dual specificity protein kinase CLK4 (Homo sapiens), sequence (Q9HAZ1 whole entry, looked up): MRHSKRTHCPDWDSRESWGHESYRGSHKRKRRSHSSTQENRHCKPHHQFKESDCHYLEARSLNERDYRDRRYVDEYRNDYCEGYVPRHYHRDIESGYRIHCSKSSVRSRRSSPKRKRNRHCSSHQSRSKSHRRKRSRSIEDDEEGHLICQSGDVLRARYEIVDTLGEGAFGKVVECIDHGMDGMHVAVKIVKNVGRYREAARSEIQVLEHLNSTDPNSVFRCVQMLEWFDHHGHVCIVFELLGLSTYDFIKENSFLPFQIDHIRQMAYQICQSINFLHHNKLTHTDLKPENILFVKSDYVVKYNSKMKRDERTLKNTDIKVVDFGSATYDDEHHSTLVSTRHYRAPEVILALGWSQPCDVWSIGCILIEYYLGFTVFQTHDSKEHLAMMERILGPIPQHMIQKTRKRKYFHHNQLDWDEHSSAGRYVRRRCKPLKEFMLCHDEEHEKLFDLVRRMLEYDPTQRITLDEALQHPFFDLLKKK
Ubiquitin carboxyl-terminal hydrolase 1 (Homo sapiens), sequence (O94782 whole entry, looked up): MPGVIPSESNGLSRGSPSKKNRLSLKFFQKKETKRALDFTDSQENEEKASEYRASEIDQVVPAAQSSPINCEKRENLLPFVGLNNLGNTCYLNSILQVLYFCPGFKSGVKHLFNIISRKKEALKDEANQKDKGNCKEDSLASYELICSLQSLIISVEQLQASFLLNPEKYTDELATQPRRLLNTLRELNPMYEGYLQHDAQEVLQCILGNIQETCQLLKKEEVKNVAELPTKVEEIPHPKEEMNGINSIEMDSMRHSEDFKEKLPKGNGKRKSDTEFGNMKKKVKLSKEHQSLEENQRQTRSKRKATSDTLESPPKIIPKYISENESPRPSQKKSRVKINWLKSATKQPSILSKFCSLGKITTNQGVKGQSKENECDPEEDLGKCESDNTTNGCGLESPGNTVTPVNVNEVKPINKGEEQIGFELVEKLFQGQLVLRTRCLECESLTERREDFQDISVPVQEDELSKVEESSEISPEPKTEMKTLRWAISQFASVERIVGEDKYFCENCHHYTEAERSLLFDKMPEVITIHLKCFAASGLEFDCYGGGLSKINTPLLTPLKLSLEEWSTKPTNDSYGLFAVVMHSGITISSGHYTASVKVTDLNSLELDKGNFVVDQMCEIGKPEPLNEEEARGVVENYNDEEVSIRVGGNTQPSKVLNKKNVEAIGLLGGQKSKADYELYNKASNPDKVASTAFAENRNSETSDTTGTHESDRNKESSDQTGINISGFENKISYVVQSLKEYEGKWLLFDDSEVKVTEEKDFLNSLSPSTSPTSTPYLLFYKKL
Cytochrome P450 3A4 (Homo sapiens), sequence (P08684 whole entry, looked up): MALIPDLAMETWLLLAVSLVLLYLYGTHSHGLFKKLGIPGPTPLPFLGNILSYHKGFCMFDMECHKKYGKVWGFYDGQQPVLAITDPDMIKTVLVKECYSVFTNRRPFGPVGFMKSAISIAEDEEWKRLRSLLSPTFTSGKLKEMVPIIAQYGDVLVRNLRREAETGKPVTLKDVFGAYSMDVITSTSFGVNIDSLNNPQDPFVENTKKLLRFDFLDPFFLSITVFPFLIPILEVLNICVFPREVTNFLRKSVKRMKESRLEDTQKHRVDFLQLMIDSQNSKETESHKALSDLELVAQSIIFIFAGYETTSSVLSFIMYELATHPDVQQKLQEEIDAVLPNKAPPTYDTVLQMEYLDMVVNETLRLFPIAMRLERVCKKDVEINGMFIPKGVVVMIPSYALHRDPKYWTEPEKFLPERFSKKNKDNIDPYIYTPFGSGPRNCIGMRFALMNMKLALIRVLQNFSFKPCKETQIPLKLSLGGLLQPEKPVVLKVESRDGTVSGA
Rap guanine nucleotide exchange factor 3 (Homo sapiens), sequence (O95398 whole entry, looked up): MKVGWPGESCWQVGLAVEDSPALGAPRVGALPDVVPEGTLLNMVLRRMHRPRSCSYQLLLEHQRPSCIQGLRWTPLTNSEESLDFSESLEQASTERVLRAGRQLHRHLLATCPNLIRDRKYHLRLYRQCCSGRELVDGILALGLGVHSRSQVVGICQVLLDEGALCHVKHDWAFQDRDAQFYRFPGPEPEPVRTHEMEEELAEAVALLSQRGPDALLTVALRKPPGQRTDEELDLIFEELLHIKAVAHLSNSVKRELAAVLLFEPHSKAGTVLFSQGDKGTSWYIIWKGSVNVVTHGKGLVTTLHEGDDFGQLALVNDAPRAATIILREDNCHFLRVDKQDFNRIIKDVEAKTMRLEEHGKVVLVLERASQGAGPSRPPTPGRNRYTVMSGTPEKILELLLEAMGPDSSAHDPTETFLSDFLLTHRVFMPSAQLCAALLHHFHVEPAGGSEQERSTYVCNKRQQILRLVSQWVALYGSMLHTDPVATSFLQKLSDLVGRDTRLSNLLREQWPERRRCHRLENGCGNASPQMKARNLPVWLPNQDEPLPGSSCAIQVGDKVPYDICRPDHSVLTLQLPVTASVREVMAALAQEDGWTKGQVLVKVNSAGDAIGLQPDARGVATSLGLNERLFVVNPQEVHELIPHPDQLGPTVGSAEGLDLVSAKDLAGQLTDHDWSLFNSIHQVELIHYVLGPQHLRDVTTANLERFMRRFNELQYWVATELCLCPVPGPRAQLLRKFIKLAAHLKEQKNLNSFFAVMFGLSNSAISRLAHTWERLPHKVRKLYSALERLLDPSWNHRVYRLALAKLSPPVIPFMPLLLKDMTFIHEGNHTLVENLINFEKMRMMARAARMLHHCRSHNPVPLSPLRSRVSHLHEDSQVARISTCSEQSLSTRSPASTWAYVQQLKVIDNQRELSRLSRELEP
Tumor susceptibility gene 101 protein (Homo sapiens), sequence (Q99816 whole entry, looked up, the tested form may be a part): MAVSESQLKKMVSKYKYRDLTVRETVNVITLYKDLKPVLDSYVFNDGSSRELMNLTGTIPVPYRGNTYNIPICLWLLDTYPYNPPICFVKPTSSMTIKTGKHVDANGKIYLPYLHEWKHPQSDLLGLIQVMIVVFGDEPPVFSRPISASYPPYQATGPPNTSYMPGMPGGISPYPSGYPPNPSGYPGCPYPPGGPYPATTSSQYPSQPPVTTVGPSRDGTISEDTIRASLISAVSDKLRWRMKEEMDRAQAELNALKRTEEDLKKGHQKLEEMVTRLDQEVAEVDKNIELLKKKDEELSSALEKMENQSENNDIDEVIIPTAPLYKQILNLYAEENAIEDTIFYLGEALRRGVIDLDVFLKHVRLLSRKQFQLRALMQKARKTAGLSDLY
Glucocorticoid receptor (Homo sapiens), sequence (P04150 whole entry, looked up, the tested form may be a part): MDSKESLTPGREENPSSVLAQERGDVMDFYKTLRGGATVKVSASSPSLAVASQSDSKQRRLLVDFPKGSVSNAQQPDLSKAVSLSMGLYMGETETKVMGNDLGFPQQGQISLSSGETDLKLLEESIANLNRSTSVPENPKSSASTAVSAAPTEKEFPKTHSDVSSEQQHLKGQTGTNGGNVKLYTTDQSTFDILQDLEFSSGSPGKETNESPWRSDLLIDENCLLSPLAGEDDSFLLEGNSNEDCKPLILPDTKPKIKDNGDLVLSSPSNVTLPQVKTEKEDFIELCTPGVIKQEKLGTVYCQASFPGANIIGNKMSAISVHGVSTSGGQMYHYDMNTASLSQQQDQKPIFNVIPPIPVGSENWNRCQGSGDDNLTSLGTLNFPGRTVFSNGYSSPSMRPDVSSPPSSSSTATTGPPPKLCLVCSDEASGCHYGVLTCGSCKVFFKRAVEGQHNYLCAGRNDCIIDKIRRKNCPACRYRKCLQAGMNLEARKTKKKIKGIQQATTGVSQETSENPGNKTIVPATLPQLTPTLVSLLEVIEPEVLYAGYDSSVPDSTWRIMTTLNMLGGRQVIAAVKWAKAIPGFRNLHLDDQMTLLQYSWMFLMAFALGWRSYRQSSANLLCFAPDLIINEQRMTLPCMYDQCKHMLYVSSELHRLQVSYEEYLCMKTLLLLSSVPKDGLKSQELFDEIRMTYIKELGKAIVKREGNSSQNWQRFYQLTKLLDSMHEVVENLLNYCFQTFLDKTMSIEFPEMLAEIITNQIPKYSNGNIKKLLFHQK

## CC1(C)C(OC(=O)CCC(=O)O)CC[C@]2(C)C1CC[C@@]1(C)C2C(=O)C=C2[C@@H]3C[C@@](C)(C(=O)O)CC[C@]3(C)CCC21C (stereo partly specified)
[1]
  Potency: inactive
[2]
  Potency: inactive
[3]
  Potency: inactive
[4]
  Potency: inactive
[5]
  Potency: inactive
[6]
  Potency: inactive
[7]
  Potency: 15.6 µM (active)

## CCOC(=O)C1(O)Oc2cc(OC)cc(OC)c2C(=O)C1c1ccccc1 (stereo unspecified)
[8]
  outcome: inactive
[1]
  Potency: inactive
[2]
  Potency: inactive
[3]
  Potency: inactive
[4]
  Potency: inactive
[5]
  Potency: inactive
[6]
  Potency: inactive
[7]
  Potency: inactive

## CC(=O)Nc1ccc(N2C(=O)c3cccc4c(O)ccc(c34)C2=O)cc1
[9]
  Potency: 2.31 µM (active)
[4]
  Potency: inactive
[5]
  Potency: 79.4 µM (active)
[6]
  Potency: 112 µM (active)
[7]
  Potency: inactive
[10]
  Potency: 39.8 µM (active)

## COc1ccc2c(=O)c(OC)c(-c3ccccc3)oc2c1
[11]
  Potency: 10 µM (active)
[8]
  outcome: inactive
[1]
  Potency: inactive
[2]
  Potency: inactive
[4]
  Potency: inactive
[5]
  Potency: inactive
[6]
  Potency: inactive
[7]
  Potency: 13.9 µM (active)

## COc1cc2c(cc1OC)C1C(=O)c3ccc4c(c3OC1CO2)C=CC(C)(C)O4 (stereo unspecified)
[11]
  Potency: 31.6 µM (active)
[8]
  outcome: inactive
[1]
  Potency: inactive
[2]
  Potency: inactive
[4]
  Potency: inactive
[5]
  Potency: inactive
[6]
  Potency: inactive
[7]
  Potency: inactive

## Nc1ccc(-c2c3ccc(=O)cc-3oc3cc(O)ccc23)cc1C(=O)O
[9]
  Potency: 23.1 µM (active)
[4]
  Potency: inactive
[5]
  Potency: 50.1 µM (active)
[6]
  Potency: 100 µM (active)
[7]
  Potency: inactive
[10]
  Potency: 50.1 µM (active)

## CN(C)c1ncc2nc(CCc3ccccc3)c(=O)n(Cc3cccs3)c2n1
[12]
  Potency: > 11.4 µM
[13]
  activity change, negative = inhibition: 16.2%
[14]
  Potency: 1.58 µM (active)
[15]
  activity change, negative = inhibition: -16.3%
[16]
  outcome: inactive
[17]
  Potency: > 9.22 µM
[18]
  Potency: > 46 µM
[19]
  Potency: inactive
[8]
  outcome: inactive
[20]
  Potency: 6.31 µM (active)
[21]
  Potency: inactive
[22]
  Potency: inactive
[23]
  Potency: inactive
[3]
  Potency: inactive
[4]
  Potency: inactive
[5]
  Potency: inactive
[6]
  Potency: inactive
[7]
  Potency: inactive
